Data on 15 molecules can be found in PubChem BioAssay (EPA / NIEHS).

Records with an inconclusive call do not appear. Calls of active or inactive are those of the source. How the source made its calls, unless noted: active means hit-call score of the fitted dose curve at least 0.9, where 1 is the maximum; inconclusive means response in the unintended direction; inactive means score below 0.9.

Assay [1] addresses human RAR-related Orphan Receptor gamma (RORg), RORC (gene 6097) (UniProt P51449). The assay is described as follows: ATG_RORg_TRANS: Attagene TRANS-FACTORIAL HepG2 Assay for human RAR-related Orphan Receptor gamma (RORg) (AID 2283011). The method in brief:
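Readout: reporter transcript induction (RT-PCR, fluorescent primer extension, capillary electrophoresis) after 24 h compound exposure of transiently transfected HepG2 cells carrying a RORg-Gal4 chimera and GAL4-UAS reporters; DMSO served as baseline, with increasing signal fitted.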

The target in assay [2] is Retinoic acid receptor RXR-alpha (Homo sapiens) (UniProt P19793). The assay is described as follows: ATG_RXRa_TRANS: Attagene TRANS-FACTORIAL HepG2 Assay for human Retinoid X Receptor alpha (RXRa) (AID 2283012). The gist of the method: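 TRANS format reporting activity of exogenous RXRa-Gal4 chimera in transiently transfected HepG2, 24 h exposure. Reporter transcripts quantified by RT-PCR with capillary electrophoresis, with gain of signal scored relative to DMSO.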
Sequence of Retinoic acid receptor RXR-alpha (Homo sapiens) (P19793 whole entry, looked up, the tested form may be a part): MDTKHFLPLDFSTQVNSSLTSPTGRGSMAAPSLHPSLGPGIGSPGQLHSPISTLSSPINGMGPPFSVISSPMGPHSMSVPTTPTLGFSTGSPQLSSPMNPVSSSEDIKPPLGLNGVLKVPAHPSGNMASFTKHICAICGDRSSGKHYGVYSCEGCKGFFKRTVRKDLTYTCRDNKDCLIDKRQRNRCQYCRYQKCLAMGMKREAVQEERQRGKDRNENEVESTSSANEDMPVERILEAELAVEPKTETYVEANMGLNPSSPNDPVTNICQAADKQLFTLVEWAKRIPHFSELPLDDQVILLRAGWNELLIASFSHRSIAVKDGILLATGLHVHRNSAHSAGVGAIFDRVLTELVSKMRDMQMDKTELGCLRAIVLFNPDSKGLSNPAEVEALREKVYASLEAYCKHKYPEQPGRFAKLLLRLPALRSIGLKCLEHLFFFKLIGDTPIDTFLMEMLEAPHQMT

The target of assay [3] is human Retinoid X Receptor beta (RXRb), RXRB (gene 6257) (UniProt P28702). Briefly: ATG_RXRb_TRANS: Attagene TRANS-FACTORIAL HepG2 Assay for human Retinoid X Receptor beta (RXRb) (AID 2283013). The gist of the method: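 Readout is reporter transcript induction after 24 h dosing. It is measured by RT-PCR of total RNA followed by fluorescent capillary electrophoresis. HepG2 liver cells carry transfected multiple reporter units driven by an exogenous RXRb-Gal4 fusion; activity is relative to DMSO.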
Sequence of human Retinoid X Receptor beta (RXRb), RXRB (gene 6257) (P28702 whole entry, looked up, the tested form may be a part): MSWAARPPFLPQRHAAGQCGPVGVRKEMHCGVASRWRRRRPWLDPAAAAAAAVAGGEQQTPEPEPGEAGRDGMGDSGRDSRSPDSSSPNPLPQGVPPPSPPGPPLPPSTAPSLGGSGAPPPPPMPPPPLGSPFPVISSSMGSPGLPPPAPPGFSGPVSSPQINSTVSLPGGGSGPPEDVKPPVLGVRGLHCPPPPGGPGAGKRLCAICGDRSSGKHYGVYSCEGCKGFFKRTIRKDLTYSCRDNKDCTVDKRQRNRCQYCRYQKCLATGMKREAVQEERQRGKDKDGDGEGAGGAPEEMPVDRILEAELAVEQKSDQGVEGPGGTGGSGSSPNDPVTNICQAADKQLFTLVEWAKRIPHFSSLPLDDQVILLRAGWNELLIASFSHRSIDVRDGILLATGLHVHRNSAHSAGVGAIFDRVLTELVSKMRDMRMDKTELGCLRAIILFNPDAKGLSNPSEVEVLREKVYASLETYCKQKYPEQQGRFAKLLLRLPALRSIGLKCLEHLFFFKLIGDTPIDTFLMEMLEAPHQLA

For assay [4], the target named is human Thyroid Receptor alpha (THRa1), THRA (gene 7067) (UniProt P10827). The assay is described as follows: ATG_THRa1_TRANS: Attagene TRANS-FACTORIAL HepG2 Assay for human Thyroid Receptor alpha (THRa1) (AID 2283014). The method in brief: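 HepG2 cells transiently transfected with multiplexed GAL4-UAS reporter units for exogenous chimeric THRa1-Gal4; reporter mRNA measured 24 h after dosing by RT-PCR, 6-FAM labelling, HpaI digestion and capillary electrophoresis. Gain-of-signal fitted versus DMSO baseline.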
Sequence of human Thyroid Receptor alpha (THRa1), THRA (gene 7067) (P10827 whole entry, looked up, the tested form may be a part): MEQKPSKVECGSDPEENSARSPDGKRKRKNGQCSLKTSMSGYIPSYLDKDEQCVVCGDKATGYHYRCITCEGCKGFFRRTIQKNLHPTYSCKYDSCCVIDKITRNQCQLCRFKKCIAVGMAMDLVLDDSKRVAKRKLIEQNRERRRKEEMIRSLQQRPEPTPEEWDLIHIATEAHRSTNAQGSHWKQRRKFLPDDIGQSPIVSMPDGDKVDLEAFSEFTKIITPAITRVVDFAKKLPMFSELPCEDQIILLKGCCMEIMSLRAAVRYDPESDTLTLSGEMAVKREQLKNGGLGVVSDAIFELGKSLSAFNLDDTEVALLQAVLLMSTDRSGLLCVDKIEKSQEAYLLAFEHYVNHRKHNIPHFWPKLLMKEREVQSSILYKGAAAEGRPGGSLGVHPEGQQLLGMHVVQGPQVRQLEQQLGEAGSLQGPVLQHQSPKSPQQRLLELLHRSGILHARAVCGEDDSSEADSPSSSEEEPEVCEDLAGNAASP

For assay [5], the target named is human Vitamin D Receptor (VDR), VDR (gene 7421) (UniProt P11473). Briefly: ATG_VDR_TRANS: Attagene TRANS-FACTORIAL HepG2 Assay for human Vitamin D Receptor (VDR) (AID 2283022). The method in brief: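 HepG2 cells were transiently transfected with multiple GAL4-UAS reporter units, so signal reflects exogenous chimeric receptor-Gal4 activity. After 24 h compound exposure, reporter mRNA was measured by RT-PCR, fluorescent labelling and capillary electrophoresis, fitted for gain of signal versus DMSO.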
Sequence of human Vitamin D Receptor (VDR), VDR (gene 7421) (P11473 whole entry, looked up, the tested form may be a part): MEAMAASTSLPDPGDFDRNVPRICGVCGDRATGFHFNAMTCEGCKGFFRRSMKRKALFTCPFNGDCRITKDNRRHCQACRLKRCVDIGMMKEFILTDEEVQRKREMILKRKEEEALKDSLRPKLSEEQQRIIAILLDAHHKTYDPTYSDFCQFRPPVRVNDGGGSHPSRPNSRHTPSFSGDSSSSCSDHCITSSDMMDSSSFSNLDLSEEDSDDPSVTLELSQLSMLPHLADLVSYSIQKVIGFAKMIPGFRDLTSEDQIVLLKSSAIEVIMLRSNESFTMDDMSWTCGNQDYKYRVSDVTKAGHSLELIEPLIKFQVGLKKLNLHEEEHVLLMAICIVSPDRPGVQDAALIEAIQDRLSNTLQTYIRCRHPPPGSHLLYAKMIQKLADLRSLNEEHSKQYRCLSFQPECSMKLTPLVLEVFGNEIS

Read-out in assay [6]: E-selectin (Homo sapiens) (UniProt P16581)
The assay is described as follows: BSK_3C_Eselectin: BioMAP Diversity Plus: 3C Assay for Eselectin Biomarker Activity (AID 2283015; active means hit-call score of the fitted dose curve at least 0.9, where 1 is the maximum; inactive means score below 0.9;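 on outcome: cell surface E-selectin protein quantified by ELISA 24 h after dosing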). The note with it: primary human endothelial cells (HUVEC); actives raise or lower the signal. The gist of the method: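 Primary human umbilical vein endothelial cells (3C system) were dosed with chemical and cell-surface E-selectin measured by ELISA 24 h later. Bidirectional curve fitting used DMSO as negative control and baseline.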

Read-out in assay [7]: Interleukin-1 alpha (IL1a), IL1A (gene 3552)
Briefly: BSK_BE3C_IL1a: BioMAP Diversity Plus: BE3C Assay for Interleukin-1 alpha (IL1a) Biomarker Activity (AID 2283016; active means hit-call score of the fitted dose curve at least 0.9, where 1 is the maximum; inactive means score below 0.9). The note with it: primary human bronchial epithelial cells; actives raise or lower the signal. The method in brief: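 IL-1a measured by ELISA after 24 h treatment of human primary bronchial epithelial cells, with gain or loss of signal fitted versus DMSO. Parallel cultures stained with SRB gauge overt cytotoxicity.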

Read-out in assay [8]: Monocyte Chemoattractant Protein-1 (MCP1), CCL2 (gene 6347)
Briefly: BSK_3C_MCP1: BioMAP Diversity Plus: 3C Assay for Monocyte Chemoattractant Protein-1 (MCP1) Biomarker Activity (AID 2283017; active means hit-call score of the fitted dose curve at least 0.9, where 1 is the maximum; inactive means score below 0.9). The note with it: primary human endothelial cells (HUVEC); actives raise or lower the signal. The gist of the method:
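Primary human umbilical vein endothelial cells (3C system) were exposed to test chemical for 24 h, after which MCP-1 was quantified by ELISA. Activity was fitted bidirectionally against DMSO as negative control and baseline.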

Read-out in assay [9]: Monocyte Chemoattractant Protein-1 (MCP1), CCL2 (gene 6347)
Briefly: BSK_4H_MCP1: BioMAP Diversity Plus: 4H Assay for Monocyte Chemoattractant Protein-1 (MCP1) Biomarker Activity (AID 2283018; active means hit-call score of the fitted dose curve at least 0.9, where 1 is the maximum; inactive means score below 0.9). Particulars: primary human endothelial cells (HUVEC); actives raise or lower the signal. The gist of the method:
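ELISA of MCP-1 (CCL2) 24 h after chemical dosing of HUVEC in the BioMAP 4H system. Gain or loss versus DMSO fitted; parallel SRB staining (560 nm) tracked overt cytotoxicity.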

Read-out in assay [10]: Human Leukocyte Antigen - DR isotype (HLADR), HLA-DRA (gene 3122)
The assay is described as follows: BSK_3C_HLADR: BioMAP Diversity Plus: 3C Assay for Human Leukocyte Antigen - DR isotype (HLADR) Biomarker Activity (AID 2283019; active means hit-call score of the fitted dose curve at least 0.9, where 1 is the maximum; inactive means score below 0.9;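 on outcome: ELISA of cell-surface HLA-DR on HUVEC 24 h after dosing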). The note with it: primary human endothelial cells (HUVEC); actives raise or lower the signal. The gist of the method:
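Primary human umbilical vein endothelial cells (3C system) were dosed with compound and cell-surface HLA-DR was quantified by ELISA at 24 h. Activity was fitted bidirectionally against DMSO as negative control and baseline.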

Read-out in assay [11]: Interleukin-8 (IL8), CXCL8 (gene 3576)
Briefly: BSK_3C_IL8: BioMAP Diversity Plus: 3C Assay for Interleukin-8 (IL8) Biomarker Activity (AID 2283020; active means hit-call score of the fitted dose curve at least 0.9, where 1 is the maximum; inactive means score below 0.9). The note with it: primary human endothelial cells (HUVEC); actives raise or lower the signal. The method in brief: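 IL-8 was measured by ELISA in HUVEC cultures 24 h after chemical dosing, with gain or loss of signal fitted relative to DMSO. Parallel SRB total-protein staining tracked overt cytotoxicity.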

Read-out in assay [12]: Monokine induced gamma interferon (MIG), CXCL9 (gene 4283)
Briefly: BSK_3C_MIG: BioMAP Diversity Plus: 3C Assay for Monokine induced gamma interferon (MIG) Biomarker Activity (AID 2283021; active means hit-call score of the fitted dose curve at least 0.9, where 1 is the maximum; inactive means score below 0.9;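 on AC50: MIG protein level measured by immunoassay in the treated endothelial cultures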). The note with it: primary human endothelial cells (HUVEC); actives raise or lower the signal. The gist of the method:
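ELISA measurement of MIG in human umbilical vein endothelial cells 24 h after treatment. Cytotoxicity tracked by SRB staining in parallel cultures; gain or loss of signal fitted relative to DMSO.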

Assay [13] is described as follows: BSK_3C_SRB: Viability Assessment in the BioMAP Diversity Plus: 3C Assay (AID 2283023; active means hit-call score of the fitted dose curve at least 0.9, where 1 is the maximum; inactive means score below 0.9;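 further: fitted both ways against DMSO so a hit may be signal rise or drop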). Particulars: primary human endothelial cells (HUVEC). The gist of the method: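 Primary human umbilical vein endothelial cells in the 3C system were read 24 h after compound dosing. Total protein was stained with 0.1% sulforhodamine B after 10% TCA fixation and read at 560 nm, with bidirectional fitting against DMSO as baseline.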

Read-out in assay [14]: Matrix Metallopeptidase 1 (MMP1), MMP1 (gene 4312)
Briefly: BSK_BE3C_MMP1: BioMAP Diversity Plus: BE3C Assay for Matrix Metallopeptidase 1 (MMP1) Biomarker Activity (AID 2283024; active means hit-call score of the fitted dose curve at least 0.9, where 1 is the maximum; inactive means score below 0.9). Particulars: primary human bronchial epithelial cells; actives raise or lower the signal. The gist of the method: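 ELISA measurement of MMP-1 after 24 h compound exposure of primary human bronchial epithelial cells. Changes in either direction fitted relative to DMSO; parallel SRB staining checked overt cytotoxicity.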

A short description of assay [15]: BSK_3C_Vis: BioMAP Diversity Plus: 3C Assay for Morphology Visualization (AID 2283025; active means hit-call score of the fitted dose curve at least 0.9, where 1 is the maximum; inactive means score below 0.9;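 further: fitted both ways so gain or loss versus DMSO counts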;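 on AC50: light microscopy image of cell morphology used as background control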). The note with it: primary human endothelial cells (HUVEC). The gist of the method:
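Light-microscopy visualization of HUVEC cultures at 24 h post-treatment, with DMSO as baseline for bidirectional fitting.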

Read-out in assay [16]: Pselectin, SELP (gene 6403)
The assay is described as follows: BSK_4H_Pselectin: BioMAP Diversity Plus: 4H Assay for Pselectin Biomarker Activity (AID 2283026; active means hit-call score of the fitted dose curve at least 0.9, where 1 is the maximum; inactive means score below 0.9). Particulars: primary human endothelial cells (HUVEC); actives raise or lower the signal. The method in brief:
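ELISA of surface P-selectin on HUVEC, 24 h after dosing, with parallel SRB staining (0.1% after 10% TCA fixation, 560 nm) for overt cytotoxicity. Activity fitted in both directions relative to DMSO.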

The nature of assay [17]: BSK_4H_SRB: Viability Assessment in the BioMAP Diversity Plus: 4H Assay (AID 2283027; active means hit-call score of the fitted dose curve at least 0.9, where 1 is the maximum; inactive means score below 0.9;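 further: cells exposed to compound for 24 h before staining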;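 on AC50: curves fitted both ways versus DMSO so AC50 may be loss or gain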). The note with it: primary human endothelial cells (HUVEC). The gist of the method:
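HUVEC, 24 h post-dose; 10% TCA fix, 0.1% SRB stain, A560 nm. Total protein = overt cytotoxicity, parallel to biomarker read. Bidirectional fit vs DMSO baseline.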

A short description of assay [18]: BSK_BE3C_SRB: Viability Assessment in the BioMAP Diversity Plus: BE3C Assay (AID 2283028; active means hit-call score of the fitted dose curve at least 0.9, where 1 is the maximum; inactive means score below 0.9;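 on AC50: fitted both ways so AC50 may mark signal gain or loss versus DMSO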). Particulars: primary human bronchial epithelial cells. The method in brief: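 Human primary bronchial epithelial cells were exposed to test chemicals for 24 h. Total protein in parallel cultures was then measured by staining with 0.1% sulforhodamine B after 10% TCA fixation, with absorbance read at 560 nm. Activity was fitted bidirectionally against DMSO.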

Read-out in assay [19]: Thrombomodulin, THBD (gene 7056)
Briefly: BSK_3C_Thrombomodulin: BioMAP Diversity Plus: 3C Assay for Thrombomodulin Biomarker Activity (AID 2283029; active means hit-call score of the fitted dose curve at least 0.9, where 1 is the maximum; inactive means score below 0.9). The note with it: primary human endothelial cells (HUVEC); actives raise or lower the signal. The gist of the method: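 ELISA measurement of thrombomodulin on HUVEC surface 24 h after chemical dosing; activity fitted in both directions relative to DMSO vehicle.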

Sequence of human RAR-related Orphan Receptor gamma (RORg), RORC (gene 6097) (P51449 whole entry, looked up, the tested form may be a part): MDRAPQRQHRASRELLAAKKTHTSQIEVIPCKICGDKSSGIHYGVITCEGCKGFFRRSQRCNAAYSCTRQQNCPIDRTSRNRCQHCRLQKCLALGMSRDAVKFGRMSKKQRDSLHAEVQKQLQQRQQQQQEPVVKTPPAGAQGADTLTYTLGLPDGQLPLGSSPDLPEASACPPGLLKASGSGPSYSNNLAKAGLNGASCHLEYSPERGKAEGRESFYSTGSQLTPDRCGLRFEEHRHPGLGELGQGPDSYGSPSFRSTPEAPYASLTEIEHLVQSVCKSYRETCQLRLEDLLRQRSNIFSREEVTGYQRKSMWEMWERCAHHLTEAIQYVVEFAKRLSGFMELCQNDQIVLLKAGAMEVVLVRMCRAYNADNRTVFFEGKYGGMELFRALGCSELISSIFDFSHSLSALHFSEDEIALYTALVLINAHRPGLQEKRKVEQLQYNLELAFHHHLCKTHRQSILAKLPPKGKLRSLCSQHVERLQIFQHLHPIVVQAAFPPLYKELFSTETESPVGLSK
Sequence of E-selectin (Homo sapiens) (P16581 whole entry, looked up): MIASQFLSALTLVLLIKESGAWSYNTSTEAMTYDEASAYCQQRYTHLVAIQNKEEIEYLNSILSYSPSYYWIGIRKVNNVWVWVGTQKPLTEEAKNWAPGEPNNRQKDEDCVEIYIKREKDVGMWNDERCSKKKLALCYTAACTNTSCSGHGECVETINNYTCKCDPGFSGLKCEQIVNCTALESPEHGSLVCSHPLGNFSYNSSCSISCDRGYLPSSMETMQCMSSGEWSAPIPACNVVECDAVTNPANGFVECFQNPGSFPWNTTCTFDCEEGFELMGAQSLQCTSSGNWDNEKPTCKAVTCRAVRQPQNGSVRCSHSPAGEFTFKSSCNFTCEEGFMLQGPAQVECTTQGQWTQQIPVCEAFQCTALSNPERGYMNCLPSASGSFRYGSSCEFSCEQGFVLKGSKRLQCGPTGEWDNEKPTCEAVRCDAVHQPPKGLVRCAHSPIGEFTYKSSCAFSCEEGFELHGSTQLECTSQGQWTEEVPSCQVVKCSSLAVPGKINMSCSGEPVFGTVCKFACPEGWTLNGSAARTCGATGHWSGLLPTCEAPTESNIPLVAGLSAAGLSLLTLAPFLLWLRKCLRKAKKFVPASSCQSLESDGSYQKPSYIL

Usually AC50 stands for the concentration giving half of the maximal activity seen. As for `CCCC(CC)c1ccccc1` (configuration not stated), the molecule was classed as inactive in assay [1], in assay [2], in [4] and in assay [5]. In addition, in [3], the AC50 was 66.4 µM (active).

`C[Si]1(C)O[Si](C)(C)O[Si](C)(C)O[Si](C)(C)O[Si](C)(C)O1`: the result in [1], in [2] and in [4] was inactive.

`Clc1cccnc1`: the molecule was classed as inactive in assay [1], in assay [2] and in assay [4].

With `CC1(C)C(=O)N(CO)C(=O)N1CO`, the outcome in assay [1], in assay [2], in assay [4] and in assay [5] was inactive.

`CCCCC(CC)COC(=O)/C=C/c1ccc(OC)cc1` (configuration not stated): the result in assay [1], in [2], in assay [3], in [4] and in [5] was inactive.

In the case of `CC=C(C)C(C)=O`, the molecule was classed as inactive in assay [1], in [6], in assay [7], in assay [8], in assay [9] and in assay [10]. In addition, the outcome in assay [11], in [12], in assay [13], in assay [15], in assay [16] and in assay [17] was inactive. Besides, the result in assay [18] and in [19] was inactive. Moreover, the AC50 in assay [2] is 100 µM (active); in assay [3], 9.05 µM (active); in [14] it was 0.419 µM (active).

Take `O=S(=O)(O)c1ccc(N=Nc2c(O)ccc3ccccc23)cc1`: the molecule was called inactive in assay [1], in [2] and in [3].

In the case of `COC(C=C(C)CCC=C(C)C)OC`, the outcome in assay [1], in assay [2], in assay [3] and in assay [5] was inactive.

On to `CC(C)=CCl`, for which the outcome in assay [1], in assay [2] and in [4] was inactive.

With `O=c1c(O)c(-c2ccc(O)cc2O)oc2cc(O)cc(O)c12`, the result in assay [1], in [2], in assay [3], in assay [4] and in [5] was inactive.

As for `CCOC(=O)C1=NN(c2ccc(Cl)cc2Cl)C(C)(C(=O)OCC)C1` (configuration not stated), the result in assay [1], in assay [2], in assay [4], in assay [7], in [8] and in assay [10] was inactive. The outcome in assay [11], in [12], in [14], in assay [16], in [18] and in assay [19] was inactive. Further, the AC50 in assay [9] was 20 µM (active); in assay [13], 20 µM (active); in assay [15], 37.5 µM (active); in assay [17], 12.4 µM (active).

Take `CCCCOCCOCCOC(C)=O`: the molecule was classed as inactive in [1], in assay [2], in assay [4] and in assay [5].

As for `Cc1cc(=O)[nH]c(=O)[nH]1`, the molecule was classed as inactive in [1], in assay [2], in assay [4] and in assay [5].

`CC/C=C\C/C=C\C/C=C\CCCCCCCC(=O)OC`: the outcome in assay [1], in assay [2] and in assay [5] was inactive. In addition, the AC50 in assay [3] was 125 µM (active); in assay [6], 19.2 µM (active); in assay [7], 16.2 µM (active); in assay [8], 31.7 µM (active); in assay [9] it was 32.7 µM (active); in assay [10], 10.7 µM (active). In addition, the AC50 is 37.2 µM (active) in assay [11]; 37.2 µM (active) in assay [12]; 29.8 µM (active) in [13]; 33.6 µM (active) in assay [14]; 37.5 µM (active) in [15]; 19.9 µM (active) in assay [16]. The AC50 in [17] is 20 µM (active); in assay [18], 28.5 µM (active); in assay [19], 5.05 µM (active).

Regarding `CN(C)c1ccc2nc3ccc(=[N+](C)C)cc-3sc2c1`, the call in assay [1], in [2] and in assay [4] was inactive.
